Data published in PubChem BioAssay (NCATS).
Inconclusive results are not listed. The source made the active and inactive calls. Calls come from the whole dose curve; tested in HEK293 reporter line.

Experiment: qHTS for Inhibitors of the Functional Ribonucleoprotein Complex (vRNP) of Lassa (LASV) Arenavirus: LASV Primary Screen - GLuc reporter signal (AID 1347082); note: nearly all actives have a fitted effect of over 60% in size
Conditions: LASV minigenome vRNP, Gaussia luciferase reporter; series mostly up to 57.5 µM; activity change, negative = inhibition: at the top concentration
% is set by controls: 0 for no effect and ±100 for the full control effect.

| Compound | activity change, negative = inhibition |
| --- | --- |
| Oc1ccc(C=Cc2cc(O)cc(O)c2)cc1 | -2.54% (inactive) |
| C=C(C)[C@@H]1CCC2=CC(=O)C[C@@H](C)[C@]2(C)C1 | -9% [at 115 µM] (inactive) |
| CC(=O)C1CCC2C3CCC4=CC(=O)C=CC4(C)C3C(=O)CC12C (stereo not given) | 1.56% (inactive) |
| C=C1CCC(OC(C)=O)C2(C)CCC3C(C)C(=O)OC3C12O (stereo not given) | 7.86% (inactive) |
| COc1c2c(cc(O)c1C(C)=O)OC(C)(C)C=C2 | 1.57% (inactive) |
| COc1c2ccoc2nc2c(OC)c(O[C@@H]3O[C@H](C)[C@@H](O)[C@@H](O)[C@H]3O)ccc12 | -3.7% (inactive) |
| CC1(C)O[C@@H]1COc1c2ccoc2cc2oc(=O)ccc12 | 8.98% (inactive) |
| C/C=C/c1ccc2oc(-c3ccc(O)cc3)c(C)c2c1 | -0.139% (inactive) |
| CCOC(=O)[C@H]1O[C@H]1C(=O)N[C@@H](CC(C)C)C(=O)NCCC(C)C | -0.175% (inactive) |
| C=C(CC[C@]12OC(C(=O)O)C(O)(C(=O)O)C(C(=O)O)(O1)C(OC(=O)/C=C/[C@@H](C)C[C@@H](C)CC)C2O)[C@@H](OC(C)=O)[C@H](C)Cc1ccccc1 (stereo not given in full) | 4.78% (inactive) |
| CC12CCC(=O)C=C1C(F)CC1C2C(O)CC2(C)C1CCC2(O)C(=O)CO (stereo not given) | 5.72% (inactive) |
| COc1cc2c(cc1O)CC[n+]1cc3c(OC)c(OC)ccc3cc1-2 | -10.4% (inactive) |
| CC(Cc1c[nH]c2ccccc12)C(=O)O (stereo not given) | 5.31% (inactive) |
| CCCCC/C=C\C=C\C(=O)OCC | -7.18% [at 115 µM] (inactive) |
| CC[C@H](C)/C=C(C)/C=C/C(=O)Cc1cc(O)c(C)c(O)c1C=O | -0.0977% (inactive) |
| CCOC(=O)Cc1ccccc1 | -38.5% [at 115 µM] (inactive) |
| CC(C)=CCC/C(C)=C/COC=O | 2.5% [at 115 µM] (inactive) |
| COc1cc(C)c(C(=O)Oc2cc(C)c(C(=O)O)c(O)c2C)c(O)c1C | -5.02% (inactive) |
| O=C(Oc1ccccc1)c1ccccc1C(=O)Oc1ccccc1 | 11.7% (inactive) |
| CC(=O)CCc1ccc(O)cc1 | -1.15% [at 115 µM] (inactive) |

| Compound | activity change, negative = inhibition |
| --- | --- |
| CC(C)=CCCC(C)C=O (stereo not given) | 1.09% [at 115 µM] (inactive) |
| O=C(/C=C/c1ccc(O)c(O)c1)c1ccc(O)cc1O | 1% (inactive) |
| Cc1c(O)c2c(c(C(=O)/C=C/c3ccccc3)c1O)OC(C)(C)C=C2 | -0.24% (inactive) |
| C=CC(C)(CCC=C(C)C)OC(=O)CC (stereo not given) | -2.36% [at 115 µM] (inactive) |
| O=C(O)C=C(Br)Br | 5.6% (inactive) |
| CCc1cc(C(C)=NOCc2ccc(C3CCCCC3)c(C(F)(F)F)c2)ccc1CN1CC(C(=O)O)C1 | -16.9% (inactive) |
| CCC(C)C(=O)OCCc1ccccc1 (stereo not given) | -0.761% [at 115 µM] (inactive) |
| C[C@@H]1C(=O)CC2C(C)(C)CCC[C@]2(C)[C@@]1(O)CCc1ccoc1 (stereo not given in full) | -3.15% (inactive) |
| N[C@H](CSSC[C@@H](N)C(=O)O)C(=O)O | 1.51% (inactive) |
| O=C(O)CC(=O)Nc1ccccc1C(=O)O | 3.97% (inactive) |
| C[C@@H]1CC[C@]2(C(=O)O[C@@H]3O[C@H](CO)[C@@H](O)[C@H](O)[C@H]3O)CC[C@]3(C)C(=CCC4[C@@]5(C)CC[C@H](O[C@@H]6OC[C@H](O)[C@H](O[C@@H]7O[C@H](CO)[C@@H](O)[C@H](O)[C@H]7O)[C@H]6O)C(C)(C)C5CC[C@]43C)C2[C@]1(C)O (stereo not given in full) | 2.77% (inactive) |
| COc1c2c(nc3occc13)C(CC=C(C)C)(OC)C(O)CC2 (stereo not given) | -8.77% (inactive) |
| C=CC(C)=CCC=C(C)C | -2.62% [at 115 µM] (inactive) |
| CCCCCCCCCCCCCC/C(C(=O)O)=C(\C)C(=O)O | 10.1% (inactive) |
| C/C=C(/C)C(=O)O[C@@H]1c2c(ccc3ccc(=O)oc23)O[C@@H]1C(C)(C)OC(C)=O | -7.05% (inactive) |
| CC1(C)[C@H](O[C@H]2O[C@H](C(=O)O)[C@@H](O)[C@H](O)[C@H]2O[C@@H]2O[C@H](C(=O)O)[C@@H](O)[C@H](O)[C@H]2O)CC[C@@]2(C)[C@H]1CC[C@]1(C)[C@H]2C(=O)C=C2[C@H]3C[C@@](C)(C(=O)O)CC[C@]3(C)CC[C@]21C | -3.12% (inactive) |
| Cc1cc2c(c(C)c1CCO)C(=O)[C@H](C)C2 | 3.74% (inactive) |
| CC1=CC(C/C(C)=C/COc2ccc3ccc(=O)oc3c2)OC1=O (stereo not given) | -29.6% (inactive) |
| CN1c2c(nc(N)[nH]c2=O)NCC1CNc1ccc(C(=O)NC(CCC(=O)O)C(=O)O)cc1 (stereo not given) | -4.28% (inactive) |
| CCN1CCN(C(=O)N[C@H](C(=O)N[C@@H]2C(=O)N3C(C(=O)O)=C(CSc4nnnn4C)CS[C@@H]23)c2ccc(O)cc2)C(=O)C1=O | -8.41% [at 19.1 µM] (inactive) |

Experiment: qHTS for Inhibitors of the Functional Ribonucleoprotein Complex (vRNP) of Lassa (LASV) Arenavirus: Viability assay - alamar blue signal for LASV Primary Screen (AID 1347083); note: nearly all actives have a fitted effect of over 80% in size
Conditions: cell viability, alamar blue fluorescence (LASV minigenome counter-screen); series mostly up to 57.5 µM; activity change, negative = reduced viability: at the top concentration

| Compound | activity change, negative = reduced viability |
| --- | --- |
| Oc1ccc(C=Cc2cc(O)cc(O)c2)cc1 | -33.4% (inactive) |
| C=C(C)[C@@H]1CCC2=CC(=O)C[C@@H](C)[C@]2(C)C1 | -11.5% [at 115 µM] (inactive) |
| CC(=O)C1CCC2C3CCC4=CC(=O)C=CC4(C)C3C(=O)CC12C (stereo not given) | 18.8% (inactive) |
| C=C1CCC(OC(C)=O)C2(C)CCC3C(C)C(=O)OC3C12O (stereo not given) | 7.77% (inactive) |
| COc1c2c(cc(O)c1C(C)=O)OC(C)(C)C=C2 | 16.6% (inactive) |
| COc1c2ccoc2nc2c(OC)c(O[C@@H]3O[C@H](C)[C@@H](O)[C@@H](O)[C@H]3O)ccc12 | -2.69% (inactive) |
| CC1(C)O[C@@H]1COc1c2ccoc2cc2oc(=O)ccc12 | -11.7% (inactive) |
| C/C=C/c1ccc2oc(-c3ccc(O)cc3)c(C)c2c1 | 0.965% (inactive) |
| CCOC(=O)[C@H]1O[C@H]1C(=O)N[C@@H](CC(C)C)C(=O)NCCC(C)C | -28.1% (inactive) |
| C=C(CC[C@]12OC(C(=O)O)C(O)(C(=O)O)C(C(=O)O)(O1)C(OC(=O)/C=C/[C@@H](C)C[C@@H](C)CC)C2O)[C@@H](OC(C)=O)[C@H](C)Cc1ccccc1 (stereo not given in full) | 8.44% (inactive) |
| CC12CCC(=O)C=C1C(F)CC1C2C(O)CC2(C)C1CCC2(O)C(=O)CO (stereo not given) | 2.01% (inactive) |
| COc1cc2c(cc1O)CC[n+]1cc3c(OC)c(OC)ccc3cc1-2 | 7.3% (inactive) |
| CC(Cc1c[nH]c2ccccc12)C(=O)O (stereo not given) | 4.55% (inactive) |
| CCCCC/C=C\C=C\C(=O)OCC | 5.96% [at 115 µM] (inactive) |
| CC[C@H](C)/C=C(C)/C=C/C(=O)Cc1cc(O)c(C)c(O)c1C=O | -0.117% (inactive) |
| CCOC(=O)Cc1ccccc1 | -128% [at 115 µM] (inactive) |
| CC(C)=CCC/C(C)=C/COC=O | -0.165% [at 115 µM] (inactive) |
| COc1cc(C)c(C(=O)Oc2cc(C)c(C(=O)O)c(O)c2C)c(O)c1C | 11% (inactive) |
| O=C(Oc1ccccc1)c1ccccc1C(=O)Oc1ccccc1 | -0.879% (inactive) |
| CC(=O)CCc1ccc(O)cc1 | 9.74% [at 115 µM] (inactive) |

| Compound | activity change, negative = reduced viability |
| --- | --- |
| CC(C)=CCCC(C)C=O (stereo not given) | 5.28% [at 115 µM] (inactive) |
| O=C(/C=C/c1ccc(O)c(O)c1)c1ccc(O)cc1O | -4.84% (inactive) |
| Cc1c(O)c2c(c(C(=O)/C=C/c3ccccc3)c1O)OC(C)(C)C=C2 | 11.2% (inactive) |
| C=CC(C)(CCC=C(C)C)OC(=O)CC (stereo not given) | 1.85% [at 115 µM] (inactive) |
| O=C(O)C=C(Br)Br | -0.642% (inactive) |
| CCc1cc(C(C)=NOCc2ccc(C3CCCCC3)c(C(F)(F)F)c2)ccc1CN1CC(C(=O)O)C1 | 11% (inactive) |
| CCC(C)C(=O)OCCc1ccccc1 (stereo not given) | 14.2% [at 115 µM] (inactive) |
| C[C@@H]1C(=O)CC2C(C)(C)CCC[C@]2(C)[C@@]1(O)CCc1ccoc1 (stereo not given in full) | 5.47% (inactive) |
| N[C@H](CSSC[C@@H](N)C(=O)O)C(=O)O | 15.9% (inactive) |
| O=C(O)CC(=O)Nc1ccccc1C(=O)O | 5.85% (inactive) |
| C[C@@H]1CC[C@]2(C(=O)O[C@@H]3O[C@H](CO)[C@@H](O)[C@H](O)[C@H]3O)CC[C@]3(C)C(=CCC4[C@@]5(C)CC[C@H](O[C@@H]6OC[C@H](O)[C@H](O[C@@H]7O[C@H](CO)[C@@H](O)[C@H](O)[C@H]7O)[C@H]6O)C(C)(C)C5CC[C@]43C)C2[C@]1(C)O (stereo not given in full) | 16.7% (inactive) |
| COc1c2c(nc3occc13)C(CC=C(C)C)(OC)C(O)CC2 (stereo not given) | -9.82% (inactive) |
| C=CC(C)=CCC=C(C)C | 2.3% [at 115 µM] (inactive) |
| CCCCCCCCCCCCCC/C(C(=O)O)=C(\C)C(=O)O | -0.109% (inactive) |
| C/C=C(/C)C(=O)O[C@@H]1c2c(ccc3ccc(=O)oc23)O[C@@H]1C(C)(C)OC(C)=O | 11% (inactive) |
| CC1(C)[C@H](O[C@H]2O[C@H](C(=O)O)[C@@H](O)[C@H](O)[C@H]2O[C@@H]2O[C@H](C(=O)O)[C@@H](O)[C@H](O)[C@H]2O)CC[C@@]2(C)[C@H]1CC[C@]1(C)[C@H]2C(=O)C=C2[C@H]3C[C@@](C)(C(=O)O)CC[C@]3(C)CC[C@]21C | 1.18% (inactive) |
| Cc1cc2c(c(C)c1CCO)C(=O)[C@H](C)C2 | 2.65% (inactive) |
| CC1=CC(C/C(C)=C/COc2ccc3ccc(=O)oc3c2)OC1=O (stereo not given) | 2.97% (inactive) |
| CN1c2c(nc(N)[nH]c2=O)NCC1CNc1ccc(C(=O)NC(CCC(=O)O)C(=O)O)cc1 (stereo not given) | 6.21% (inactive) |
| CCN1CCN(C(=O)N[C@H](C(=O)N[C@@H]2C(=O)N3C(C(=O)O)=C(CSc4nnnn4C)CS[C@@H]23)c2ccc(O)cc2)C(=O)C1=O | -4.9% [at 19.1 µM] (inactive) |
